Holding throughout (assay): thermal shift delta Tm vs DMSO control; higher = stronger stabilization (binding)
Common to all, as to details: 12.5 µM; protein concentration 2 µM

One assay concerns LOC_OS04G57630-cb004. Put shortly:
(§1)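 Rice kinase domain constructs, made in E. coli and purified, were placed in 96-well plates at 2 μM in 19.5 μl of 100 mM potassium phosphate pH 7.5, 150 mM NaCl, 10% glycerol and 5 × SYPRO Orange, with compound in DMSO. A temperature ramp from 25°C to 95°C at 0.05°C/s was used for differential scanning fluorimetry. The melting temperature shift is a triplicate mean compared with DMSO-only protein, derived from Boltzmann fits.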

The test system of the next assay is LOC_OS05G07850-cb002. Put shortly:
as §1

The next assay concerns LOC_OS05G16824-cb004. The method in brief: as §1
A further assay has as its system LOC_OS05G28520-cb001. The method in brief:
as §1

Another assay concerns LOC_OS05G30820-cb001. The method in brief:
as §1

Another assay deals with LOC_OS05G43570-cb004. The method in brief:
as §1

The next assay has as its system LOC_OS06G16330-cb003. Put shortly:
as §1

The next assay relates to T1, LOC_OS06G22820-cb001.
T1 sequence (whole entry): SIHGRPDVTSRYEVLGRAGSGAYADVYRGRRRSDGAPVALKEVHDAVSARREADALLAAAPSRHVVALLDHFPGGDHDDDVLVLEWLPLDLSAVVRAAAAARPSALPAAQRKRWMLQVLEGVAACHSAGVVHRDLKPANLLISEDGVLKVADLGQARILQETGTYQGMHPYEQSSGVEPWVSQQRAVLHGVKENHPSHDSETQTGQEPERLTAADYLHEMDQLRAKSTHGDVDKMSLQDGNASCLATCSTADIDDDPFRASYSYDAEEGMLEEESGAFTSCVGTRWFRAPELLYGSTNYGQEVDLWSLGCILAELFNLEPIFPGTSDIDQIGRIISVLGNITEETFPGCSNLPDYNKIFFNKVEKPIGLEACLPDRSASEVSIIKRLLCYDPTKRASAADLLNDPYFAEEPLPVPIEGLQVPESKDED
Put shortly:
as §1

The test system of another assay is LOC_OS07G06570-cb004. Put shortly:
as §1

The subject of a further assay is LOC_OS07G07230-cb001. The method in brief: as §1

“And” between values parts separate entries of the source, which are not always exact repeats. Identical values can stand only once.
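Further: purified Escherichia coli-expressed rice kinase domain construct.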

LOC_OS06G16330-cb003, sequence (as listed by the source): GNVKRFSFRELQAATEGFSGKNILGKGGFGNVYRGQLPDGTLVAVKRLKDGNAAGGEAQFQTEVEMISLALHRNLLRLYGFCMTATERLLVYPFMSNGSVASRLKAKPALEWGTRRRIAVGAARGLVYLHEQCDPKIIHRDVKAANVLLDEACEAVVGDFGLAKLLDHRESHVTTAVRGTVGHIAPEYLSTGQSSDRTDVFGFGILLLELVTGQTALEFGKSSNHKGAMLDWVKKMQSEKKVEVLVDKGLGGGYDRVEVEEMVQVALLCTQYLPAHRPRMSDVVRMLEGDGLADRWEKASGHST

On to `CNC(=O)c1nn(C)c2c1C(C)(C)Cc1cnc(Nc3ccc(N4CCN(C)CC4)cc3)nc1-2`, for which the “thermal shift delta Tm” value is 3.76 °C in the assay with LOC_OS04G57630-cb004; 6.76 °C with LOC_OS05G07850-cb002; 7.67 °C in the assay with LOC_OS05G16824-cb004; 4.23 °C with LOC_OS05G28520-cb001; 0.45 °C in the assay with LOC_OS05G30820-cb001; 0.22 °C with LOC_OS05G43570-cb004. Also, the “thermal shift delta Tm” value amounted to 4.37 °C in the assay on LOC_OS06G16330-cb003, 0.43 °C in the assay on LOC_OS06G22820-cb001, 0.26 °C in the assay on LOC_OS07G06570-cb004 and 0.04 °C in the assay with LOC_OS07G07230-cb001.

As to `CC(C)(C)S(=O)(=O)c1ccc2nccc(Nc3n[nH]c4ccc(F)cc34)c2c1`, the “thermal shift delta Tm” value in the assay on LOC_OS04G57630-cb004 is 0.34 °C; in the assay on LOC_OS05G07850-cb002, 2.55 °C; with LOC_OS05G16824-cb004, -0.25 °C; in the assay with LOC_OS05G28520-cb001, -0.33 °C; in the assay with LOC_OS05G30820-cb001, 0.52 °C; in the assay on LOC_OS05G43570-cb004 it was 0.22 °C. Moreover, the “thermal shift delta Tm” value with LOC_OS06G16330-cb003 is 0.6 °C; with LOC_OS06G22820-cb001, 0.36 °C; in the assay with LOC_OS07G06570-cb004, 0.6 °C; in the assay on LOC_OS07G07230-cb001, 0.92 °C.

On to `O=C(c1ccc(Nc2nccc(-c3cc4ccccc4s3)n2)cc1)N1CCC(N2CCCC2)CC1` [IKK-16 (IKK Inhibitor VII)], for which the “thermal shift delta Tm” value in the assay with LOC_OS04G57630-cb004 was 5.63 °C; with LOC_OS05G07850-cb002 it was 15.2 °C; in the assay on LOC_OS05G16824-cb004 it was 7.99 °C; in the assay with LOC_OS05G28520-cb001, 1.89 °C; with LOC_OS05G30820-cb001, 0.77 °C; in the assay with LOC_OS05G43570-cb004 it was -0.31 °C. The “thermal shift delta Tm” value with LOC_OS06G16330-cb003 was determined as 9.02 °C; with LOC_OS06G22820-cb001, 0.14 °C; in the assay with LOC_OS07G06570-cb004, 0.72 °C; in the assay with LOC_OS07G07230-cb001, 0.03 °C.

`COc1cc2c(Nc3ccc(NC(=O)c4ccccc4)cc3)ncnc2cc1OCCCN1CCOCC1`: the “thermal shift delta Tm” value in the assay with LOC_OS04G57630-cb004 came to 1.89 °C; in the assay with LOC_OS05G07850-cb002, 5.62 °C; in the assay with LOC_OS05G16824-cb004 it was 1.9 °C; with LOC_OS05G28520-cb001, 1.02 °C; with LOC_OS05G30820-cb001, 0.36 °C; in the assay with LOC_OS05G43570-cb004, 0.4 °C. Besides, the “thermal shift delta Tm” value in the assay with LOC_OS06G16330-cb003 was 1.97 °C; in the assay on LOC_OS06G22820-cb001, 0.94 °C; in the assay with LOC_OS07G06570-cb004, 0.77 °C; in the assay on LOC_OS07G07230-cb001, 0.42 °C.

As for `O=C(NC1CCNCC1)c1n[nH]cc1NC(=O)c1c(Cl)cccc1Cl`, the “thermal shift delta Tm” value is -0.08 °C and 0.55 °C in the assay on LOC_OS04G57630-cb004; 0.37 °C and 0.45 °C with LOC_OS05G07850-cb002; -3.35 °C and -1.47 °C with LOC_OS05G16824-cb004; 0.1 °C and 0.64 °C in the assay on LOC_OS05G28520-cb001; 0.56 °C and 0.5 °C in the assay with LOC_OS05G30820-cb001; 0.07 °C and 0.69 °C with LOC_OS05G43570-cb004. Moreover, the “thermal shift delta Tm” value in the assay with LOC_OS06G16330-cb003 is -0.07 °C and 0.05 °C; with LOC_OS06G22820-cb001 it was 0.77 °C and 1.12 °C; in the assay on LOC_OS07G06570-cb004, 0.44 °C and 0.91 °C; in the assay with LOC_OS07G07230-cb001, 0.04 °C and 0.01 °C.

Consider `CO[C@H]1C[C@@H]2CC[C@@H](C)[C@@](O)(O2)C(=O)C(=O)N2CCCC[C@H]2C(=O)O[C@H]([C@H](C)C[C@@H]2CC[C@H](n3cnnn3)[C@H](OC)C2)CC(=O)[C@H](C)/C=C(\C)[C@@H](O)[C@@H](OC)C(=O)[C@H](C)C[C@H](C)/C=C/C=C/C=C/1C` [Zotarolimus(ABT-578)], for which the “thermal shift delta Tm” value was 0.76 °C in the assay on LOC_OS04G57630-cb004; 0.65 °C with LOC_OS05G07850-cb002; -0.34 °C in the assay on LOC_OS05G16824-cb004; 0.87 °C in the assay with LOC_OS05G28520-cb001; 0.57 °C in the assay on LOC_OS05G30820-cb001; 1.17 °C with LOC_OS05G43570-cb004. The “thermal shift delta Tm” value with LOC_OS06G16330-cb003 was -0.09 °C; in the assay with LOC_OS06G22820-cb001, 0.92 °C; with LOC_OS07G06570-cb004, 1.43 °C; with LOC_OS07G07230-cb001 it was -0.08 °C.

In the case of `COc1cc(Nc2ncc(F)c(Nc3ccc4c(n3)NC(=O)C(C)(C)O4)n2)cc(OC)c1OC`, the “thermal shift delta Tm” value in the assay on LOC_OS04G57630-cb004 is 1.55 °C; with LOC_OS05G07850-cb002, 13.2 °C; with LOC_OS05G16824-cb004, 12.2 °C; in the assay with LOC_OS05G28520-cb001 it was 0.56 °C; in the assay with LOC_OS05G30820-cb001, 1.19 °C; in the assay on LOC_OS05G43570-cb004, 0.37 °C. The “thermal shift delta Tm” value came to 12.2 °C in the assay with LOC_OS06G16330-cb003, 0.02 °C in the assay with LOC_OS06G22820-cb001, 0.43 °C with LOC_OS07G06570-cb004 and 0.41 °C in the assay on LOC_OS07G07230-cb001.

Source of the values: the supplement of paper PMC9694430.
